Cardio protect – cardioprotection against H2O2-induced cell death, primary screen, uHTS, H9c2 cells, ATPLite luminescence | H9c2 cardiomyocytes, H2O2 injury protection, 2 h | protection from H2O2 cell death, % at 20 µM | 0.63% of 360,000 active | AID 588492, 2011;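 active = compounds giving at least 50% protection of heart cells from peroxide-induced death in the single-dose screen, raw or plate-pattern-corrected value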;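 note: 0% = DMSO wells with peroxide and 100% = DMSO wells without peroxide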
Rtt109 Vps75 – inhibitors of C. albicans Rtt109/Vps75 HAT, primary screen, biochemical, ThioGlo CoA-SH fluorescence, plate reader. Histone acetyltransferase RTT109 (Candida albicans (strain SC5314 / ATCC MYA-2876)), …. purified Rtt109/Vps75, 4 h. inhibition, % at 34.9 µM. 0.16% of 330,000 active. AID 540336, 2011;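 active = inhibition of at least 50% in every replicate; inconclusive = best replicate reaches 50% inhibition but some replicates fall short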
HGIII-sPLA2 inh – human group III sPLA2 inhibitors, primary screen, biochemical, QFRET, BODIPY PC-A2 liposome substrate. 0.56% of 370,000 active. QFRET BODIPY PC-A2 liposome hydrolysis, fluorescence. inhibition, % at 12.2 µM. AID 743126, 2013;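 active = inhibition above mean plus 3 SD of compounds lying within the high and low control bounds, cut at about 19% in these data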;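 note: 0% = median of test compound wells and 100% = no enzyme DMSO wells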
DAGLB inhibitor – DAGLB lipase inhibitors, primary screen, biochemical, fluorescence, HTS; Diacylglycerol lipase-beta (Homo sapiens), Q8NCG7; HEK293T DAGLB membrane lysate, EnzChek fluorogenic substrate; inhibition, % at 5.17 µM; 0.059% of 340,000 active; AID 504411, 2011; in the data active = inhibition above about 34%;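 note: 0% = enzyme with vehicle and 100% = wells lacking enzyme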
Target sequence (Q8NCG7 whole entry, looked up): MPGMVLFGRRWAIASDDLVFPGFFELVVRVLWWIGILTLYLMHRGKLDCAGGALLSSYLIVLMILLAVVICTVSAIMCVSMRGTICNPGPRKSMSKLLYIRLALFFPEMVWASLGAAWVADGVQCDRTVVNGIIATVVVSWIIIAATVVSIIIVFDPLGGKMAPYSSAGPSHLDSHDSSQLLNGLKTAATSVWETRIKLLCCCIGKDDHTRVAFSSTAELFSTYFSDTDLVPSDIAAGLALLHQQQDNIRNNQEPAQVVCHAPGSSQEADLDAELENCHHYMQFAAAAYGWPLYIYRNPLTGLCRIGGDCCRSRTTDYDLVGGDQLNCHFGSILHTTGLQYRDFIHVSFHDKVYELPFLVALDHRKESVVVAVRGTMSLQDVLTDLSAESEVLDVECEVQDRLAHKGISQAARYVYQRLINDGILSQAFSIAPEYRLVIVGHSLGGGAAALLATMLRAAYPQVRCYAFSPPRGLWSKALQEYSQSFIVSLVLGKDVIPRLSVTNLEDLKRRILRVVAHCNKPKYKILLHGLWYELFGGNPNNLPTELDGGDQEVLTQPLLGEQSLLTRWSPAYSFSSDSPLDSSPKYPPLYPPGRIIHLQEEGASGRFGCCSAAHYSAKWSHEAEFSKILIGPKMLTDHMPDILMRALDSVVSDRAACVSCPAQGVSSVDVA
ABHD5-PLIN5 inh – ABHD5-PLIN5 interaction inhibitors, primary screen, cell lysate, split luciferase complementation, luminescence; 0.78% of 360,000 active; Split G. princeps luciferase complementation, 4 h; AID 602281, 2012; inhibition, % at 4 µM;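 active = inhibition above the mean inhibition across every tested compound plus 3 SD, cut at about 22% in these data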;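 note: 0% = DMSO only wells and the 100% control is not disclosed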
Myeloid diff 2 – induction of myeloid progenitor differentiation, primary screen, cell-based, flow cytometry, MLPCN library; ER-HoxA9 myeloid progenitors, lysozyme-GFP differentiation; calls only at 10 µM; 1% of 360,000 active;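 active = normalized GFP-positive differentiation at or above the plate's own cutoff, the solvent-only control mean plus 3 SD; inconclusive = no clear call, values can overlap the other calls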;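 note: cells exposed to compound for four days before flow analysis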
ABHD5 PLIN5 conf – ABHD5-PLIN5 interaction inhibitors, confirmation, biochemical, luminescence | AID 651612, 2012 | 67% of 2,200 active | shares compounds with ABHD5-PLIN5 inh | inhibition, % at 4 µM; in the data active = inhibition above about 23%;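 note: 0% = DMSO vehicle wells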
HNF4 counter – HNF4 dimerization inhibitors, counter-screen for ABHD5-PLIN5 interaction inhibitor project, biochemical, split-luciferase complementation, luminescence; shares compounds with ABHD5-PLIN5 inh; inhibition, % at 4 µM; 77% of 2,200 active; AID 651674, 2012;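 active = mean inhibition across replicate wells exceeding the computed hit threshold, cut at about 13% in these data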;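 note: light from luciferase halves that rejoin when HNF4 fusion proteins dimerize; 0% = DMSO only wells and the 100% control is not given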
* hit, by the source's call; i = inactive; ? = inconclusive; . = no result given; + = active, no number. In the library only some 2.9% were active in any assay of this set; here they are far more common.

SMILES | Cardio protect | Rtt109 Vps75 | HGIII-sPLA2 inh | DAGLB inhibitor | ABHD5-PLIN5 inh | Myeloid diff 2 | ABHD5 PLIN5 conf | HNF4 counter
CC(=O)Nc1ccc(S(=O)(=O)NCCC(=O)NCC2COc3ccccc3O2)cc1 (stereo unspecified) | 2 | 1 | -6 | 0 | 4 | i | . | .
O=C(/C=C\c1ccco1)c1ccc(NC(=O)c2ccco2)cc1 | 15 | 5 | -9 | -2 | 25* | . | 49* | 47*
Cc1ccc(/C=C2/CNC/C(=C/c3ccc(C)cc3)C2=O)cc1 | -2 | 0 | 6 | -4 | 96* | ? | 100* | 94*
CCn1c(SCC#N)nc2cc(S(=O)(=O)N3CCOCC3)ccc21 | -2 | -3 | -1 | -2 | 10 | i | . | .
Cc1ccc2[nH]c(=O)c(CN(Cc3ccco3)S(=O)(=O)c3c(C)ccc4nsnc34)cc2c1 | 50* | -23 | 5 | 2 | 25* | i | 33* | 43*
Cc1cccc(OCC2Cn3c(nc4c3c(=O)[nH]c(=O)n4C)O2)c1 (stereo unspecified) | 4 | 1 | -2 | -4 | 8 | i | . | .
Clc1ccc(CCNc2nc3ccccc3n3nnnc23)cc1 | -3 | -7 | -1 | 0 | 12 | i | . | .
Cn1c(=O)c2[nH]c(=O)[nH]c2n(C)c1=O | 0 | -20 | -4 | -1 | -13 | i | . | .
CCN(CC)C(=O)C1=C(C)N(Cc2ccc(F)cc2)C(=O)C(CC(=O)NC(c2ccccc2)c2ccccc2)C1 (stereo unspecified) | 4 | . | -10 | 2 | 5 | i | . | .
COc1ccc(Cc2c(-c3ccco3)nc3c(C)cc(Br)cn23)c(C)c1 | -10 | . | 7 | . | 5 | i | . | .
O=C(C=Cc1ccccc1O)c1ccccc1O | -10 | 4 | -23 | -1 | 73* | i | 98* | 90*
O=c1[nH]c(Sc2ccc([N+](=O)[O-])cc2[N+](=O)[O-])nc2ccccc12 | -17 | 13 | 12 | -36 | 41* | i | 41* | 33*
CCOC(=O)/C(=N\Nc1ccccc1[N+](=O)[O-])c1csc(N)n1 | 8 | 2 | 11 | 22 | -4 | i | . | .
O=C(/C=C/c1ccc([N+](=O)[O-])cc1)c1ccccc(=O)c1O | 10 | 0 | 2 | 17 | 66* | . | 98* | 91*
Cc1cccc(/C=C(\c2nc3ccccc3[nH]2)S(=O)(=O)c2ccccc2)c1 | -28 | 3 | 2 | 0 | 42* | i | 84* | 68*
O=C1C(=O)C(Cl)=C(Cl)C(Cl)=C1Cl | 5 | . | . | . | 27* | i | 51* | 29*
O=C(c1ccccc1NS(=O)(=O)c1ccc([N+](=O)[O-])cc1[N+](=O)[O-])N1O[C@@H]2C=C[C@H]1C2 | -16 | 0 | -11 | -30 | 27* | i | 49* | 74*
CN(C)S(=O)(=O)c1ccc(C(=O)OCC(=O)Nc2ccc3c(c2)OCO3)cc1 | 6 | 8 | 7 | 0 | 12 | i | . | .
CCOC(=O)[C@]12CCCC=C1N(CCCOC)C(=O)[C@@H]2CC(=O)NCc1cccc(C(F)(F)F)c1 | . | . | 5 | . | . | . | . | .
O=C(CCl)N(C/C=C/c1ccccc1)c1ccc2c(c1)OCCO2 | -29 | -26 | 0 | 4 | 25* | i | 24* | 29*
COc1cc(OC)c(/C=C2\SC(=O)N(CC(=O)Nc3ccccc3F)C2=O)c(OC)c1 | 1 | 2 | -5 | -3 | -3 | i | . | .
COC(=O)[C@]12C[C@H](CC(=O)N3CCOCC3)C(=O)N(CCc3ccc(OC)c(OC)c3)C1=C[C@H](C(C)(C)C)O[C@@H]2C | . | . | 9 | . | . | . | . | .
CCOC(=O)C1CCN(C(=O)c2ccccc2NS(=O)(=O)c2ccc(C)cc2)CC1 | 0 | -1 | -4 | -3 | 6 | i | . | .
O=C(O)C1(c2ccccc2)CCN(S(=O)(=O)c2ccc(F)c(F)c2)CC1 | -1 | -5 | 1 | 3 | 5 | i | . | .
CCC(=O)Nc1ccc(/C=C(\C(C)=O)C(=O)c2ccccc2)cc1 | 22 | -1 | 1 | 4 | 28* | i | 44* | 51*
SMILES | Cardio protect | Rtt109 Vps75 | HGIII-sPLA2 inh | DAGLB inhibitor | ABHD5-PLIN5 inh | Myeloid diff 2 | ABHD5 PLIN5 conf | HNF4 counter
Cc1cc(=O)[nH]c2cc(O)ccc12 | -1 | 1 | -1 | -1 | 8 | i | . | .
O=C1CC(=O)CC(c2ccccc2)C1 | 4 | 1 | 2 | 2 | -3 | i | . | .
CC(C)c1nnc(NC(=O)c2nc(S(=O)(=O)Cc3ccc(F)cc3)ncc2Cl)s1 | -15 | 19 | -2 | 4 | 44* | ? | 92* | 57*
CCOC(=O)C1CCCN(C(=O)c2cc(-c3ccco3)nc3ccccc23)C1 (stereo unspecified) | 0 | 1 | -6 | 4 | 5 | i | . | .
Cn1[nH]c(=O)c2ccccc2c1=O | 6 | 3 | 3 | -2 | -6 | i | . | .
Cc1ccc(-c2ccc(CN3C(CC(C)C)C(=O)N(Cc4cn(CCC5OCCCO5)nn4)CCS3(=O)=O)cc2)cc1 (stereo unspecified) | 12 | . | -31 | 0 | 8 | i | . | .
COc1cccc(S(=O)(=O)Nc2ccc3c(c2)[C@@H]2C[C@@H](CC(=O)NCc4ccc(Cl)cc4)O[C@@H](CO)[C@@H]2O3)c1 | 2 | . | -37 | . | -5 | i | . | .
Cc1ccc(C(=O)Oc2oc(-c3ccccc3)nc2C=Nc2ccc(N(C)C)cc2)cc1 | -14 | 5 | 14 | 2 | 0 | i | . | .
O=C(C[C@H]1C[C@H](C(=O)N2CCOCC2)[C@@]2(CCC3CCCC3)c3[nH]c4cc(-c5ccco5)ccc4c3CCN2C1=O)NCCc1ccccn1 | -7 | 4 | -16 | 2 | 23* | i | 11 | 17*
CN(C)/N=C/C=C1\CCC/C(=C\c2ccc(F)c(F)c2)C1=O | -8 | 6 | 8 | . | 53* | ? | 71* | 73*
CC1CCC2(CC1)NC(=O)N(NC(=O)CSc1nnc(NC3CC3)s1)C2=O (stereo unspecified) | 1 | 2 | 13 | 1 | -4 | i | . | .
